Assay results from PubChem BioAssay AID2216 (Broad Institute, 2009).
The whole screen tested about 300,000 compounds, of which about 3,300 (1.1%) were called active. Inconclusive results (about 6%) are left out. The sample holds actives, similar compounds and a random draw of the others, so the mix is not that of the screen. Unmarked numbers belong to inactive results.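 Rule for the calls: active = more than half of the replicate wells show a fall in the fluorescence ratio signal beyond about 16% (limit read from the data, passing the limit was not always enough); inconclusive = exactly half of the replicate wells pass the set limit; inactive = fewer than half of replicates pass the limit.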

The compounds below were run on Ran GTPase (GTP-bound) - importin-beta complex (assay: disruptors of Ran-importin-beta complex formation – biochemical, FRET, CFP-Ran, YFP-importin-beta, homogeneous, primary screen (AID 2216;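 note: 0% = DMSO wells and 100% = Ran loaded with GDP instead of GTP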)). Details: cell-free CFP-Ran/YFP-importin-beta FRET ratio; stronger effect = higher value; concentration not given here.

Structure (SMILES)	inhibition
COc1ccc(Nc2nc(NCc3ccco3)nc(N/N=C/c3ccccc3Cl)n2)cc1	-0.0694%
O=C(CCC1CCCN(C(=O)c2ccc(F)c(F)c2)C1)N1CCN(c2ccccn2)CC1 (stereo not drawn)	2.85%
CCCc1nnc(NC(=O)c2cccs2)s1	-123%
CC(C)(C)c1ccc(C(=O)NCCC(=O)NCc2ccco2)cc1	1.67%
[O-][n+]1ccc(OCc2ccccc2)cc1	-2.54%
COCCn1c(SC(C)C(=O)NC2CC2)nnc1-c1cccc(C)c1 (stereo not drawn)	-0.425%
O=C(NNC(=O)c1ccc(-c2ccccc2)cc1)Nc1ccccc1	2.69%
Cc1ccccc1-c1nc(C#N)c(NCc2ccco2)o1	-0.838%
NC(=O)c1c(Nc2nc3c(F)cccc3s2)sc2c1CCCC2	154% (active)
Cc1c(C)n2c(SCC(=O)NC3CCCC3)nnc2[nH]c1=O	1.36%
COc1ccc(CNC(=O)C2CCCC2)cc1	-1.07%
COc1ccc(/C=C(\C#N)C(=O)ONC2=NCCCCC2)cc1	2.96%
CCCOc1ccc(Cl)cc1Nc1nc(NCCO)nc(N2CCCC2)n1	-4.43%
CCOc1cc(C(=O)Nc2ccc(S(=O)(=O)Nc3cnc4ccccc4n3)cc2)cc(OCC)c1OCC	7.91%
O=C(N[C@@H](Cc1ccccc1)C(=O)OCc1ccccc1)c1nc[nH]c1C(=O)NC1CCNCC1	1.19%
O=C(NCc1ccc(Cl)cc1)C(=O)NCC1CCCN1S(=O)(=O)c1cccs1 (stereo not drawn)	-0.323%
Cc1ccc(/C=C(\C#N)C(=O)Nc2cccc3ncccc23)o1	24.4% (active)
CCCCn1c(N)c(N(CCOC)C(=O)c2sc3ccccc3c2Cl)c(=O)[nH]c1=O	7.27%
Cc1ccc(C(=O)NNC(=O)c2ccncc2)cc1S(=O)(=O)N1CCCCC1	-4.29%
Cc1cc(O)c(Sc2ccccc2)c(=O)o1	-1.75%
Cc1cc(C)c(-c2c(O)c3ccccc3n(C)c2=O)c(C)c1	-1.11%
CSCCC(NC(=O)c1ccco1)C(=O)Nc1cc(C)ccn1 (stereo not drawn)	-2.09%
CCOC(=O)C1=C(O)/C(=C/c2ccc(OCC(=O)Nc3ccc(C)cc3)cc2)N=C1C	70.2% (active)
COc1ccc(C(=O)NCC(c2ccco2)N2CCc3ccccc32)cc1OC (stereo not drawn)	-0.364%

Structure (SMILES)	inhibition
CCCc1cc(=O)oc2c(C)c(OCC(=O)N3CCC(C(=O)O)CC3)ccc12	0.461%
CC(=O)Nc1ccc(-c2nc3ccccc3o2)cc1	-2.08%
CCCCN(C(=O)CCNC(=O)NC12CC3CC(CC(C3)C1)C2)c1c(N)n(CCCC)c(=O)[nH]c1=O	0.758%
c1ccc(C[C@H]2CNCCN2CCC23CC4CC(CC(C4)C2)C3)cc1	3.71%
CCOCCCNc1c(CC)c(C)c(C#N)c2nc3ccccc3n12	10.7%
CC(=O)N1CCc2cc(S(=O)(=O)NC3CCCCC3)ccc21	2.08%
CCOC(=O)c1cc2c(=O)n3ccccc3nc2n(CC(C)C)c1=NC(=O)c1c(-c2c(F)cccc2Cl)noc1C	94.5% (active)
CCCCn1c(N)c(N(CC(C)C)C(=O)c2cccc(S(=O)(=O)N3CCN(C(C)=O)CC3)c2)c(=O)[nH]c1=O	6.15%
CC(=O)c1cc(C#N)c(N2CC(C)OC(C)C2)nc1C (stereo not drawn)	25.3% (active)
O=c1cc(CN2CCN(S(=O)(=O)/C=C/c3ccccc3)CC2)c2ccc(O)cc2o1	21% (active)
COc1ccc(NC(=O)CN(C)C(=O)c2cccc(S(=O)(=O)N3CCN(c4ccccc4)CC3)c2)cc1	5.36%
O=C(CN1CCOCC1)Nc1c(-c2ccccc2)c2cc(Br)ccc2[nH]c1=O	-3.33%
CC(C)N(Cc1ccccc1)C(=O)COC(=O)c1ccccc1SCC(=O)N1CCCC1	-1.94%
COCCNc1ncnc2c1nc1n2CCCC1	-7.47%
CCOc1ccccc1NC(=O)Cn1nnc(C(=O)NCc2cccs2)c1N	1.12%
Cn1c2ccccc2c(=O)c2c(O)cccc21	19.5% (active)
CCN1CCN(CC(=O)Nc2sc3c(c2C#N)CCC3)CC1	-1.32%
Cc1sc2nc(CSCC(=O)NC3CCCCC3)[nH]c(=O)c2c1C	1.87%
Nc1ccccc1/C=N\N=C/c1ccccc1N	1.49%
CCOC(=O)c1ccc(NC(=O)c2c(NCc3ccccc3)[nH]c(=O)[nH]c2=O)cc1	-5.92%
CCN1C(=O)[C@H]2[C@@H](c3ccc(SC4CCCCC4)c(OC)c3)N[C@@](Cc3ccccc3)(C(=O)OC)[C@H]2C1=O	-1.26%
COc1cccc(C(=O)c2cc3ccc(O)cc3oc2=O)c1	26.4% (active)
CCn1c2ccccc2c2cc(NC(=O)C/C(C)=N/NC(=O)c3ccccc3N)ccc21	-6.36%
CCCc1cc(=O)oc2c(C)c(OCC(=O)NCc3ccccn3)ccc12	0.0468%

Structure (SMILES)	inhibition
CCCCN1C(=O)/C(=C2/Sc3ccc(Cl)cc3N2CC)SC1=S	0.428%
CCCCN(C(=O)c1ccc(S(=O)(=O)N2CCOCC2)cc1)C1CCS(=O)(=O)C1 (stereo not drawn)	-4.84%
CCC(C(=O)N1CCOCC1)n1c(C(=O)OC)cc2occc21 (stereo not drawn)	-3.41%
Cc1ccc(C(=O)NC(=S)NCCN2CCOCC2)cc1	-2.12%
CCOC(=O)N1CCN(Cc2nnc(-c3ccccc3Cl)o2)CC1	-2.66%
CC(=O)Nc1ccc(/C=C/C(=O)c2ccccc2)cc1	-0.329%
O=C(Nc1cc2ccccc2oc1=O)C1CCCCC1	4.19%
CN(C)/C=C1\C=C(c2ccccc2)OC1=O	-3.27%
CC1=C(C(=O)Nc2ccccc2)C(c2ccco2)C(C#N)=C(SCC(N)=O)N1 (stereo not drawn)	-0.887%
CCCOc1ccc(Cn2ccnc2)cc1[N+](=O)[O-]	22.9% (active)
CCN1C(=O)/C(=c2\s/c(=C3\Sc4ccccc4N3C)c(=O)n2C)N(C)C1=S	1.12%
O=C(Nc1cccc2ncccc12)C(Cl)(Cl)Cl	-1.34%
COc1ccc2[nH]cc(/C=C(/C#N)S(=O)(=O)c3ccccc3)c2c1	-20.9%
NC(N)=Nc1nc(-c2ccccc2)c2cc(Cl)ccc2n1	4.42%
C=CCOc1cccc(C2C(C(=O)c3ccc(C)o3)=C(O)C(=O)N2c2nnc(C)s2)c1 (stereo not drawn)	-5.03%
O=C(NNc1c2ccccc2nc2ccccc12)c1cc2ccccc2cc1O	46.1% (active)
O=C(Nc1nc2c(F)cc(F)cc2s1)C1COc2ccccc2O1 (stereo not drawn)	-1.75%
O=C(NC1CC1)C1=C[C@H](c2coc3ccccc3c2=O)C[C@H](OCCCCO)O1	8.31%
O=C(NNC(=O)c1cccnc1)Nc1ccccc1	-0.622%
O=c1[nH]snc1-c1c(Cl)cccc1Cl	2.52%
O=C1CN(C(=O)COc2c(Cl)cccc2Cl)c2ccccc2N1	0.217%
Cc1cc(NC(=O)COc2ccc(Cl)cc2Cl)n(CCC#N)n1	0.324%
CCCOc1ccc(CN(CCO)CCO)cc1C(=O)OC	-2.69%
CCOc1ccc(C2C3=C(CCCC3=O)N(CC(=O)O)C3=C2C(=O)CCC3)cc1	63.4% (active)

Structure (SMILES)	inhibition
CCCCCCCCCCCCN1[C@@H](CC(C)=O)c2cc(F)cc(F)c2S1(=O)=O	-0.304%
CC(OC(=O)CNC(=O)c1cccc(F)c1)C(=O)NC1CCCCC1C (stereo not drawn)	18.8% (active)
O=C(COC(=O)c1ccc([N+](=O)[O-])cc1Cl)NC(=O)c1ccccc1	-13.9%
COC(=O)Cc1cc(=O)n(-c2nc3ccccc3s2)[nH]1	18.9% (active)
CC(C)(C)OC(=O)c1c(N)n(CCCN2CCCC2=O)c2nc3ccccc3nc12	41.8% (active)
CN(C)CCCn1c(N)c(C#N)c2nc(C#N)c(C#N)nc21	27.1% (active)
Cc1cc(C)c2nc(-c3ccco3)cc(C(=O)O)c2c1	-1.33%
O=C(CN1C(=O)CC(c2ccccc2)S(=O)(=O)c2ccccc21)NC1CCCC1 (stereo not drawn)	0.0598%
CCC1CCCCN1CCNS(=O)(=O)c1ccc2c(c1)CCN2C(C)=O (stereo not drawn)	-5.25%
Cc1nc(-c2ccc(F)cc2)c(CC(=O)Nc2cc(S(=O)(=O)N3CCCCC3)ccc2C)s1	1.23%
CCCC(C)c1nnc(NC(=O)C2CC(=O)N(c3ccc(OCC)cc3)C2)s1 (stereo not drawn)	18.4% (active)
Cc1cc(C)c(S(=O)(=O)N2CCCC2CNC(=O)c2ccc3c(c2)OCO3)c(C)c1 (stereo not drawn)	4.9%
CCOc1ccc(CCNC(=O)COC(=O)c2ccc(F)c(S(=O)(=O)N3CCOCC3)c2)cc1OCC	-2.22%
CCN(CC)c1ccc2cc(C(N)=O)/c(=N\NC(=O)c3ccncc3)oc2c1	135% (active)
Cc1nc2ccccc2c2oc(C(=O)NCC3CCCO3)cc12 (stereo not drawn)	4.76%
O=S(=O)(Nc1ccc(O)c2ccccc12)c1ccc(OC(F)(F)F)cc1	2.4%
COc1ccc(C(C#N)(CC(=O)O)c2cnccn2)cc1OC (stereo not drawn)	5.73%
CCCC[C@@H]1CN=C(N)N1CCCC	5.62%
O=C(NCc1ccco1)c1cccn2c(=O)c3c4c(sc3nc12)CCCC4	-9.38%
Cc1cccn2c(=O)c3cc(C(=O)NCCN4CCOCC4)c(=N)n(Cc4cccnc4)c3nc12	167% (active)
CCOC(=O)C1(Cc2ccccc2C)CCCN(C(=O)c2ccc(COC)o2)C1 (stereo not drawn)	-3.09%
